BAZ2B inh – BAZ2B (human) inhibition | Q9UIF8 | AlphaScreen BAZ2B-H3K14Ac peptide displacement | Potency, µM (titrated, usually from 114 µM), for the others: top-dose activity change, negative = inhibition, most hits filed as inhibitors | 360,000 tested, 4.4% active | AID 504333; note: potency is the fitted concentration of half-maximal effect; % is set by controls: 0 for no effect and ±100 for the full control effect; nearly all actives have a fitted effect of over 60% in size
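Inhibition is scored as reduced AlphaScreen emission. The BAZ2B/b-H3(5-23)K14Ac complex (50 nM each) in PBS pH 7.4, 0.01% Tween-20 meets compound (up to 110 uM) for 30 min at RT before bead addition.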
G9a block – inhibitors of human histone lysine methyltransferase G9a; G9a H3K9 monomethylation, AlphaScreen, 2 h; Potency, µM (doses to about 102 µM), without a hit: at the top dose activity, negative = inhibition, actives largely listed as inhibitors; 350,000 tested, 8.8% active; AID 504332; Q96KQ7; note: potency is the fitted concentration of half-maximal effect; % is set by controls: 0 for no effect and ±100 for the full control effect; nearly all actives have a fitted effect of over 75% in size
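AlphaScreen read-out: biotin-H3K9 peptide (500 nM) methylation by 20 nM enzyme with 20 uM SAM, 2 h at room temperature after 15 min compound preincubation; anti-monomethyl H3K9 antibody plus donor/acceptor beads, 10 min dark.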
JMJD2A Tudor inh – inhibitors of human JMJD2A Tudor domain; Potency, µM (doses to about 114 µM), for the others: at the highest dose activity change, negative = inhibition, actives largely listed as inhibitors; 390,000 tested, 4.4% active; AlphaScreen JMJD2A-Tudor / H3K4me3 peptide binding; note: potency is the fitted concentration of half-maximal effect; % is set by controls: 0 for no effect and ±100 for the full control effect; nearly all actives have a fitted effect of over 50% in size
Target sequence (O75164 whole entry, looked up, the tested form may be a part): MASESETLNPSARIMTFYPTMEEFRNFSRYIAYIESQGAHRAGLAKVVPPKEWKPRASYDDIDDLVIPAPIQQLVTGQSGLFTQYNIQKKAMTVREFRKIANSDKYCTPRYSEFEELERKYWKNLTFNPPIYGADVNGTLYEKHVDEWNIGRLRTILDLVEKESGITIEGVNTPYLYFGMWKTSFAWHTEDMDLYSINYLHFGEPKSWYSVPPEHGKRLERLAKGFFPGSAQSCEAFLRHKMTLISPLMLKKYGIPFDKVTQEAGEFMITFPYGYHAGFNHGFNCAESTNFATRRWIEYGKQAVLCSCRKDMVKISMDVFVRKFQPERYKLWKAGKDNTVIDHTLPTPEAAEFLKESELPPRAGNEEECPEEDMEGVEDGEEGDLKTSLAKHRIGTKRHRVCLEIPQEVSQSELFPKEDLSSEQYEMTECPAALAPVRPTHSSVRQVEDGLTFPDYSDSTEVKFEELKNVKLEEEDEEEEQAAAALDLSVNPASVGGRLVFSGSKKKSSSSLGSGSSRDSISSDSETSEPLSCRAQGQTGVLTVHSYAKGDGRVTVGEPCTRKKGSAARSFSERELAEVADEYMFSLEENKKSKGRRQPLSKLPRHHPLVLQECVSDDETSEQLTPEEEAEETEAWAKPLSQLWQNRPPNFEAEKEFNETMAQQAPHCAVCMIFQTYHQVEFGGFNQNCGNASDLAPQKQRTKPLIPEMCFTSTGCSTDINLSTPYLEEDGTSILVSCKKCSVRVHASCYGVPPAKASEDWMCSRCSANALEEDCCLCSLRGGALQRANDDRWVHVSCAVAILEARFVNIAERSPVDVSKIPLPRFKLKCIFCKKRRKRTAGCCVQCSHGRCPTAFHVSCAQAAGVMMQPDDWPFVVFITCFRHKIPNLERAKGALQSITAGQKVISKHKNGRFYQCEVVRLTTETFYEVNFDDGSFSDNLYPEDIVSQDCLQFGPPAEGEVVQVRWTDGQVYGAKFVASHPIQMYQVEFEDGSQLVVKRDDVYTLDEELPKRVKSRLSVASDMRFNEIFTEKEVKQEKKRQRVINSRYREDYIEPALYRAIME
CtBP-E1A blk – blocks the CtBP interaction with E1A. 340,000 tested, 0.49% active. activity change, % (no concentration beside the values). AID 651724. AlphaScreen GST-E1A/His-CtBP binding, 1536-well; hits give low values; in the data active = activity change below about -65%; inconclusive = mostly about -30% to -63%; note: % is set by controls: 0 for no effect and ±100 for the full control effect
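In 5 uL wells, 23 nL compound meets equimolar GST-E1A and His-CtBP (5X stock 125 nM each) for 2 h, 37 °C. Beads (5X, 50 ug/mL) then 1 h, 37 °C, dark.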
HP1b chromo inh – blocks HP1-beta chromodomain binding to methylated histone tails | AlphaScreen HP1-beta / biotin-H3K9me3 peptide binding | 390,000 tested, 0.56% active | Potency, µM (titrated, usually from 114 µM), for the others: at the top dose activity change, negative = inhibition, most hits filed as inhibitors | P83916; note: potency is the fitted concentration of half-maximal effect; nearly all actives have a fitted effect of over 70% in size
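Compound inhibition of the preformed complex between 50 nM HP1-beta and 50 nM biotinylated H3K9me3 peptide was read by AlphaScreen. Buffer was PBS pH 7.4 with 0.01% Tween-20. Incubations ran 30 min at room temperature, with 10 ug/mL donor/acceptor beads.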
Six1-Eya2 inh – Six1/Eya2 interaction inhibition; Q15475+O00167; AlphaScreen GST-Six1/His-Eya2 binding, biochemical; hits give low values; activity change, % (test concentration not listed); 360,000 tested, 0.56% active; in the data active = activity change below about -65%; inconclusive = mostly about -30% to -63%; note: % is set by controls: 0 for no effect and ±100 for the full control effect
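GST-Six1 + His-Eya2 (5X stock: 250/500 nM); Tris pH 8.0, 300 mM NaCl, 0.05% BSA, 0.02% Tween 20; GSH donor/Ni acceptor beads; 1 h 37 °C dark; AlphaScreen readout.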
An asterisk follows results filed as active; ? = inconclusive; / = no result shown; [ ] = remark or other dose. Sampled rows, rich in hits. Any-hit rate of the full collection: about 10%. Unless noted, calls come from the whole dose curve; as a rule, active = well fitted inhibition curve with a large enough effect; inconclusive = small, poorly fitted or top-dose-only effect; inactive = no such curve, though single readings can be large or run the other way.

SMILES	BAZ2B inh	G9a block	JMJD2A Tudor inh	CtBP-E1A blk	HP1b chromo inh	Six1-Eya2 inh
COc1ccc(CCNC(=S)Nc2ccc(OC)cc2)cc1	-16%	13%[59 µM]	-22%	-5	-9%	-2
O=C(Cn1nnc2ccccc21)NNC(=O)c1ccccc1	-1%	/	-10%	5	-2%	8
Cc1ccccc1NC(=O)c1cc(-c2ccco2)nc2ccccc12	/	/	20µM*	-16	?	-19
CCC1CCCCN1S(=O)(=O)c1ccc(C(=O)Nc2sc3c(c2C(N)=O)CCC3)cc1 (centres undefined)	-3%	0%[59 µM]	-26%	/	14%[57 µM]	/
COCCN(C(=O)c1ccc(OC2CCN(S(=O)(=O)N(C)C)CC2)cc1)C(C)C	-12%	?	12%	/	36%	0
COc1ccc(F)cc1S(=O)(=O)Nc1cccc(-c2ccc(N3CCCCCC3)nn2)c1	-14%	-29%[59 µM]	-19%	/	10%[57 µM]	/
Cc1ccc(C2(c3ccc(C)cc3)CC2C(=O)Nc2ccc([N+](=O)[O-])cc2O)cc1 (centres undefined)	?	25µM*	?	15	-32%	?
Cc1cc(-c2ccco2)c(C#N)c2nc3ccccc3n12	-27%	13µM*	-6%[57.1 µM]	-12	49%	-19
O=C(CCn1c(=S)[nH]c2ccccc2c1=O)N1CCCCC1	-11%	/	-8%	/	5%[57 µM]	3
COc1cccc(CCNC(=O)c2cnc3sc(N4CCCCCC4)nn3c2=O)c1	-1%	-6%[59 µM]	-9%	/	18%	/
O=C(Nc1nnc(-c2ccco2)o1)c1ccc([N+](=O)[O-])s1	?	45µM*	?	-22	8%	-18
O=C(CSc1nnc(CNC(=O)c2cccs2)o1)Nc1ccccc1C(F)(F)F	-6%	-6%	-8%	2	47%	3
COC(=O)C1=CN(c2ccc(OC)cc2OC)C(N)=C(C#N)C1c1ccccc1F (centres undefined)	/	/	/	5	/	-4
O=C(NC1CCCc2ccccc21)c1cc(Cl)ccn1 (centres undefined)	2%	25µM*	30%	9	3%	0
Cc1ccc(NC(=O)CN2C(=O)CSc3ccc(S(=O)(=O)N4CCCC4)cc32)cc1F	-33%	-15%[59 µM]	-31%	/	41%	/
Cc1cc(C)nc(N2N=C(C(C)(C)C)CC2=O)n1	-38%	3.5µM*	?	3	32%	3
CCOc1cccc2cc(C(=O)N3CC(C)OC(C)C3)c(=O)oc12 (centres undefined)	-3%	14%	-1%	/	37%	-3
COC(=O)NCC(c1ccc2c(c1)OCO2)N1CCN(c2ccc(OC)cc2)CC1 (centres undefined)	?	-20%	18%	/	40%	-13
CN(C)CCOC1c2ccccc2C=Cc2ccccc21	/	/	-18%	-5	28%	-7
CCCCn1c(N)c(N(CC)C(=O)c2cccs2)c(=O)[nH]c1=O	/	/	-10%	-4	29%	9
O=C(Nc1nnc(S(=O)(=O)N2CCN(c3ccc(F)cc3)CC2)s1)c1ccco1	?	45µM*	?	3	23%	-4
Cc1ccnc(NC(=O)c2ccc(S(=O)(=O)NCc3ccco3)cc2)c1	-1%	-37%	-10%	-1	26%	-3
O=C(Cc1coc2ccc3ccccc3c12)NCc1ccccc1	-6%	-10%	-13%	-2	20%	-2
c1ccc(COc2cccc(-c3cc4nc(NCCCn5ccnc5)ccn4n3)c2)cc1	/	/	/	-21	/	-25
COc1ccccc1NC(=O)c1sc2nc(-c3ccco3)ccc2c1N	-6%	2.5µM*	20%[57.1 µM]	19	54%	5
SMILES	BAZ2B inh	G9a block	JMJD2A Tudor inh	CtBP-E1A blk	HP1b chromo inh	Six1-Eya2 inh
Cn1c(CN2CCN(CC#N)CC2)c(C#N)c2ccccc21	0%	45µM*	-5%	-2	53%	3
O=C1CSC(=S)N1/N=C/c1cc(Br)c(O)c(Br)c1	35µM*	40µM*	16µM*	?	-36%[57 µM]	?
Cc1ccc(F)c(S(=O)(=O)NC(=O)C2(C)CCN2C(=O)c2ccc(C(F)(F)F)nc2C)c1 (centres undefined)	/	/	/	5	/	5
O=C(Nc1ccc(S(=O)(=O)Nc2ncccn2)cc1)C1=COCCO1	-6%	32µM*	-22%	8	34%	-8
COC(=O)c1ccccc1-n1cc2c(c1-c1cccc(C)c1)c(=O)n(C)c(=O)n2C	-13%	7.9µM*	-24%	/	16%	/
O=C(O)c1cn[nH]c1-n1cnnn1	-1%	50µM*	?	?	15%	?
CCOC(=O)C1(CCOc2ccccc2)CCN(Cc2ccc(OC)c(O)c2)CC1	10%	/	-24%	3	19%	-9
Cc1ccc(S(=O)(=O)N(C)C)cc1NC(=S)NCCCn1ccnc1	/	-3%	-25%	/	29%	0
O=C(Oc1ccc(C(=S)N2CCOCC2)cc1)c1ccccc1F	-26%	25µM*	-10%	/	-2%	-21
CCCC(C(=O)O)n1c(O)c(C=C2N=c3ccccc3=N2)sc1=S (centres undefined)	-32%	?	20µM*	?	-2%	-10
CC1(C)Cc2cccc(OC(=O)NC3CCCCC3)c2O1	/	/	/	5	/	4
Cc1ccc(S(=O)(=O)CC(=O)N(CCCN2CCOCC2)c2nc3c(F)cccc3s2)cc1	-7%	?	-8%	0	13%	-3
Cc1ccc(NC(=S)NCCc2c[nH]c3ccccc23)cc1	?	39%[0.501 µM]	?	-7	-33%	-17
Cc1csc2c(C#N)c(=O)c3c(n12)CCC3	-3%	10%	-3%	8	15%	?
C#CCOCCOCCOCCNc1nc(N2CCN(C(=O)[C@H](CO)n3cc([C@@H](N)C(C)C)nn3)CC2)nc(N2CCN(C(=O)[C@H](CCCCN)n3cc([C@@H](N)[C@H](C)CC)nn3)CC2)n1	/	/	-4%	-10	39%	-7
COc1ccc(S(=O)(=O)NNc2nc(C)cc(C)n2)cc1Br	6%	22µM*	-15%	-2	-8%	10
O=C(NCCF)[C@H]1C[C@@H]1[C@H](NP(=O)(c1ccccc1)c1ccccc1)c1ccccc1	?	-25%	-18%	4	15%	4

Source: PubChem
